The structures appear in SMILES notation. Compounds without any hit were thinned out: in the full panel of roughly 83,000, 20% have a hit.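 Cells were grown in 96-well plates and exposed to the test compound at a single concentration for 48 hours; results are reported as percent growth, with values below 10 considered active.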 Activity calls are given as the source filed them.

The assay deals with MDA-MB-468 breast. Put plainly: NCI-60 one-dose screen, 48 h (100 = growth as untreated, 0 = no growth, -100 = all killed). The following applies: 10 µM unless noted.
Turning to `CC(=O)[C@H]1CC[C@H]2[C@@H]3CC[C@@H]4CC=C(C=O)C[C@]4(C)[C@H]3CC[C@]12C`, the growth is 99.4% (inactive).
The value for `COC(=O)[C@]12CC[C@@H](C)[C@H](C)[C@@H]1C1=CC[C@@H]3[C@@]4(C)CC(=O)[C@H](O)[C@@](C)(CO)[C@@H]4C(=O)C[C@@]3(C)[C@]1(C)CC2` was -4.93% (active); that for `CCOc1cc(-c2ccc[nH]2)[nH]c1/C=C1\N=C(C)C(C(=O)OC)=C1C` was -86.9% (active).
The value for `c1ccc(-c2n(Cc3ccc4ccccc4n3)c3ccccc3[n+]2Cc2ccc3ccccc3n2)cc1` was -34.3% (active); that for `CCO/C=N/C1=C(C#N)C(c2ccc(F)cc2)c2sc3c(F)cccc3c2O1` (stereo not given) was 27.2% (inactive); that for `CCN(CCNc1ccc(C)c2sc3ccccc3c(=O)c12)CC(C)(C)O` was 26% (inactive).
The value for `O=C(Nc1ccc(OCc2nnc(-c3ccccc3)o2)c(F)c1)Nc1ccc(Cl)c(Cl)c1` was 26.3% (inactive); that for `COc1ccc(C2=NN(C=O)C(c3cccc(Nc4ccnc5cc(Cl)ccc45)c3)C2)cc1` (stereo not given) was -3.92% (active); that for `CCSc1sc(-c2ccc(C)cc2)nc1[P+](c1ccccc1)(c1ccccc1)c1ccccc1` was -61.4% (active).
Take `CCOC(=O)C(C)(C#N)C1C=CCCC1` (stereo not given): the growth is 75.6% (inactive).
The value for `COc1ccc(/C=C2/CN(CCC#N)C/C(=C\c3ccc(OC)cc3)C2=O)cc1` was -28% (active); that for `CC1CCC(=O)N1c1ccc(N)cc1` (stereo not given) was 115% (inactive); that for `CN1CCCCC1CCN1c2ccccc2Sc2ccc(Br)cc21` (stereo not given) was 32.1% (inactive).
The value for `COc1ccc(C2c3ccc4ccccc4c3Oc3nc(C)[nH]c(=O)c32)cc1` (stereo not given) was 111% (inactive); that for `COc1ccc(-c2cc(-c3nnc(SCC(=O)Nc4ccc(C(C)=O)cc4)n3-c3ccccc3)c3ccccc3n2)cc1OC` was 111% (inactive).
The value for `O=C(Nc1ccncc1)C(=O)c1cn(S(=O)(=O)c2ccccc2F)c2ccccc12` was 16.4% (inactive).
Turning to `COc1cc2c(cc1O)CC[C@@H]1[C@@H]2CC[C@]2(C)[C@@H](OCCCN(C)C)CC[C@@H]12`, the growth is -58.5% (active).
The value for `CCCCC(N)(C(=O)O)C1CCCC1` (stereo not given) was 107% (inactive).
The value for `CS(=O)(=O)c1nnc(-c2ccccc2)s1` was -8.46% (active); that for `C=C(C=O)[C@@H]1CC[C@]2(C)[C@H](CC=C3[C@H]4[C@@H](C)[C@H](C)CC[C@]4(C(=O)OC)CC[C@]32C)[C@@]1(C)CCC#N` was -18.1% (active).
Regarding `O=C1c2ccccc2C(=O)c2c(Nc3ccc(CCO)cc3)ccc(O)c21`, the growth was 38% (inactive).
The value for `CC/C=C\C[C@H]1C/C=C2/C(=O)C=C[C@@H]2C/C=C\CCCC(=O)O1` was -33.6% (active).
In the case of `CC(Cl)(CCl)CS(=O)(=O)c1ccc(Cl)cc1` (stereo not given), the growth is 104% (inactive).
The value for `CN(C)C(=O)SC1=C(c2c(Cl)cccc2Cl)C(=O)c2ccccc21` was -86.5% (active); that for `Nc1cc(Br)cc2c1[nH]c(=O)c1ccccc12` was -8.15% (active).
The value for `COc1ccc2c(c1)c(-c1nc(-c3c[nH]c4ncccc34)cs1)cn2CCCN1CCCCC1` was 57.9% (inactive).
The value for `O=[N+]([O-])c1ccc(Sc2nc(Cl)nc(NC3CCCC3)n2)cc1` was -46.5% [100 µM] (active); that for `COC(=O)c1ccccc1N(C)C` was 107% (inactive).
Consider `O=C(Cc1ccc(/C=C/C(=O)c2ncc[nH]2)cc1)Nc1ccc(F)cc1`, for which the growth was 4.59% (active).
On to `C=CCOC(=O)C1=C(C)NC2=C(C(=O)CCC2)C1c1ccc(F)cc1` (stereo not given), for which the growth was 92.3% (inactive).
The value for `BrCc1cccc(C[P+](c2ccccc2)(c2ccccc2)c2ccccc2)c1` was -12.4% (active).
Regarding `Cc1nc2c(=O)[nH]c(SCC(=O)Nc3cccc(F)c3)nc2[nH]c1=O`, the growth is 98.9% (inactive).
As to `CCn1cnc(C[C@H](NC(=O)[C@H](CCCCNC(=O)Nc2cc(C(F)(F)F)cc(C(F)(F)F)c2)NC(=O)Nc2cc(C(F)(F)F)cc(C(F)(F)F)c2)C(=O)OC)c1`, the growth is -21% [100 µM] (active).
For `CS(=O)(=O)c1ccc(NC(=O)c2ccccc2)nc1`, the growth is 105% (inactive).
The value for `O=C1C=C(Cl)C(=O)c2ccccc21` was -6.29% (active).
The value for `Cc1ccc(N(CC(=O)Nc2ccc(S(=O)(=O)N3CCC(N4CCCC4)CC3)cc2)S(=O)(=O)c2ccc(Cl)cc2)cc1` was -19.6% (active); that for `CCC(C)(C)C(=O)O[C@H]1C[C@@H](C)C=C2C=C[C@H](C)[C@H](CC[C@@H]3CC(SCCN)CC(=O)O3)[C@H]21` (stereo not given in full) was 90.3% (inactive).
The value for `O=C1/C(=C\c2ccc(Br)o2)SC(=S)N1CCc1ccc(O)cc1` was 28.2% (inactive); that for `C/C(=N\O)c1ccccn1` was 97.6% (inactive).
As to `Cn1c(=O)c2nc(SCc3ccccc3)n(C)c2n(C)c1=O`, the growth was 103% (inactive).

(Values after PubChem BioAssay (NCI).)
